Screening results deposited in PubChem BioAssay by The Scripps Research Institute Molecular Screening Center.
PAD4 inh: human PAD4 inhibitors, primary screen, biochemical, fluorescence polarization, 1536-well format; Protein-arginine deiminase type-4 (Homo sapiens), Q9UM07; recombinant PAD4, RCA probe fluorescence polarization; inhibition, % at 6.36 µM; hit rate 0.41% among 330,000; AID 485272, 2010;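 active = percent inhibition above a cutoff equal to the mean of all tested compounds plus 3 SD, cut at about 15% in these data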
LYPLA1 inh: LYPLA1 inhibitors, primary screen, counter-screen for PME1 inhibitor project, biochemical, fluorescence polarization, FP-Rh probe ABPP; Acyl-protein thioesterase 1 (Homo sapiens), O75608; recombinant LYPLA1; inhibition, % at 5.9 µM; hit rate 0.16% among 320,000;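 active = inhibition above the mean of all tested compounds plus 3 SD, set per campaign, cut at about 14% in these data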;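 note: inhibitors block serine hydrolase probe labeling of LYPLA1 so polarization falls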
Target sequence (O75608 whole entry, looked up): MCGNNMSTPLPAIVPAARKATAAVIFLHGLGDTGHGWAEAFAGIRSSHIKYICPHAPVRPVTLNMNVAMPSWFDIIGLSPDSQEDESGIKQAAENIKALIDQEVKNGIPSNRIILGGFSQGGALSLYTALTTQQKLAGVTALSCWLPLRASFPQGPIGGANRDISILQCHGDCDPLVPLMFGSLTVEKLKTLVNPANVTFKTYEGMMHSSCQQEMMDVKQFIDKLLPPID
Fam108B inh: mouse Fam108B serine hydrolase inhibitors, primary screen, counter-screen for RBBP9 inhibitor project, biochemical, fluorescence polarization | hit rate 0.33% among 300,000 | inhibition, % at 9.51 µM | recombinant Fam108B, FP-Rh probe fluorescence polarization | AID 1947, 2009;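 active = inhibition above the screen mean inhibition plus 3 SD, computed separately per campaign, cut at about 18% in these data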;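 note: inhibitors lower polarization as less probe binds the enzyme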
LYPLA2 counter: LYPLA2 inhibitors, primary screen, counter-screen for PME1 inhibitor project, biochemical, fluorescence polarization, FP-Rh probe ABPP | recombinant LYPLA2 | inhibition, % at 5.9 µM | Acyl-protein thioesterase 2 (Homo sapiens), O95372 | hit rate 0.38% among 320,000;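 active = inhibition above the screen-wide mean plus 3 SD, limit set per campaign, cut at about 26% in these data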
PME-1 inh: PME-1 inhibitors via competitive probe labeling, primary screen, biochemical, fluorescence polarization, FP-Rh probe, HTS; Protein phosphatase methylesterase 1 (Homo sapiens), Q9Y570; recombinant PME-1; inhibition, % at 5.9 µM; hit rate 0.53% among 320,000; AID 2130, 2009;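 active = inhibition above the campaign mean of all compounds plus 3 SD, cut at about 26% in these data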;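 note: competitive labeling of PME-1 active site by serine hydrolase directed probe; inhibitors block probe labeling so polarization falls and inhibition rises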
GSTO1 inh: inhibitors of recombinant GSTO1, primary screen, counter-screen for RBBP9 inhibitor project, biochemical, fluorescence polarization; Glutathione S-transferase omega-1 (Homo sapiens), P78417; activity-based probe fluorescence polarization; inhibition, % at 5.96 µM; hit rate 1.1% among 300,000; AID 1974, 2009;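 active = inhibition above the campaign mean inhibition plus 3 SD, cut at about 35% in these data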
Target sequence (P78417 whole entry, looked up): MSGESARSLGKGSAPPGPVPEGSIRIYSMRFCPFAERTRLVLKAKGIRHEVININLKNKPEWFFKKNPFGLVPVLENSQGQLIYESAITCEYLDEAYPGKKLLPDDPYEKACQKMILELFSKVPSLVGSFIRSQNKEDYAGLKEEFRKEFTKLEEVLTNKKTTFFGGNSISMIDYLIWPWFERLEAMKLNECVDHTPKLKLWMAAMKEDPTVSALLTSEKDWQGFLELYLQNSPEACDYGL
LYPLA2 confirm: LYPLA2 inhibitors, retest, confirmation, counter-screen for PME1 inhibitor project, biochemical, fluorescence polarization, FP-Rh probe ABPP. inhibition, % at 5.9 µM. shares compounds with LYPLA2 counter. hit rate 72% among 1,100. recombinant LYPLA2;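 active = mean inhibition across replicates above the hit cutoff set in the primary screen, cut at about 26% in these data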;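 note: blocked labeling of the enzyme by serine hydrolase FP-Rh probe lowers polarization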
LYPLA2 gel ABPP: LYPLA2 inhibitors in proteome, late-stage follow-up, gel-based competitive ABPP, fluorescence, assay provider | shares compounds with LYPLA2 counter | rhLYPLA2 in mouse brain proteome, gel ABPP FP-Rh | inhibition, % at 20 µM | hit rate 30% among 150;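 active = inhibition of LYPLA2 enzyme probe labeling above about 50%, limit read from the data; inactive = inhibition below that limit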;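 note: loss of FP-Rh probe labeling of the LYPLA2 gel band measured as band density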
Numbers stand for hits; i = inactive; nt = no result given. A selection: hits, their analogues and other compounds. The true share with any hit is near 1.8%.

SMILES | PAD4 inh | LYPLA1 inh | Fam108B inh | LYPLA2 counter | PME-1 inh | GSTO1 inh | LYPLA2 confirm | others
CCN(CC(=O)Nc1ccccc1C(F)(F)F)C(=O)c1cc(S(=O)(=O)N2CCCCCC2)ccc1OC | i | i | i | i | i | i | nt
COC(=O)c1ccc(NC(=O)C(=O)N2CCN(C(=S)Nc3cccc(C)c3C)CC2)cc1 | i | i | i | 50 | i | i | 42
O=C1CCCC(=NNC(=O)c2ccc(CN3c4cccc5cccc(c45)S3(=O)=O)cc2)C1 | nt | nt | nt | nt | nt | nt | nt | LYPLA2 gel ABPP=i
O=C(O)c1cccc(N2C(=O)c3ccc4c5c(ccc(c35)C2=O)C(=O)N(c2cccc(C(=O)O)c2)C4=O)c1 | i | i | i | i | i | i | nt
O=C(NC1CCc2ccccc21)c1cc(COc2cncc(Cl)c2)on1 (stereo unspecified) | i | i | i | 43 | i | i | 33
CC(=O)N1c2ccc(S(=O)(=O)NCCC(=O)Nc3ccc(F)cc3)cc2CC1C (stereo unspecified) | i | i | i | i | i | i | nt
CCOc1ccc(C(=O)Cn2cnc3ccccc3c2=O)cc1 | i | i | i | 34 | i | i | i
O=C(CN1C(=O)NC2(CCCCCC2)C1=O)NCc1ccccc1Cl | i | nt | nt | nt | nt | nt | nt
CCCCN1CC(=O)N2Cc3[nH]c4ccccc4c3C[C@H]2C1=O | i | i | i | 39 | i | i | 27
O=C(c1cc(COc2ccc(F)cc2Cl)on1)N1CCC(OCc2cccnc2)CC1 | i | i | i | 32 | i | i | 33
COc1ccccc1C(=O)NCCN1CCN(C(=O)c2ccccc2OC)CC1 | i | i | i | i | i | i | nt
Cc1ccc(C(=O)Cn2cnc3ccccc3c2=O)cc1 | i | i | i | i | i | i | nt
Cc1ccc(C(=O)N2CCN(c3ccc(NC(=O)COc4ccccc4C)cc3)CC2)cc1 | i | i | i | 29 | i | i | 27
COc1cccc(CNC(=O)C2CCC(CNS(=O)(=O)c3cccc4nsnc34)CC2)c1 (stereo unspecified) | i | i | i | 26 | i | i | 46
O=C(Cc1ccc(S(=O)(=O)N2CCOCC2)s1)N1CCN(c2cccc(C(F)(F)F)c2)CC1 | i | i | i | 40 | i | i | 48
Cc1ccc(NC(=O)CN2C(=O)S/C(=C\c3cc(C)n(-c4ccc(C(=O)O)cc4)c3C)C2=O)cc1 | i | i | i | 42 | i | i | 43
COc1cccc(OCC(O)CN2CCOCC2)c1 (stereo unspecified) | i | i | i | i | i | i | nt
COc1cccc(-n2c(SCC(N)=O)nc3c([nH]c4ccccc43)c2=O)c1 | i | i | i | 174 | i | i | i
Nc1c(C(=O)Nc2ccc(Cl)c(C(=O)O)c2)sc2nc3c(cc12)CCCC3 | i | i | i | i | i | i | nt
Cc1cc(O)c(C(C)C)cc1N=Cc1cc([N+](=O)[O-])ccc1O | i | i | i | i | i | i | nt
COc1ccc(OCC(=O)Nc2ccc(NC(=O)c3ccccc3Cl)c(OC)c2)cc1 | i | i | i | 36 | i | i | 34
O=C(COC(=O)c1cncc(Br)c1)NCc1ccc(Cl)cc1 | i | i | i | 27 | i | i | i
COc1cc(/C=N/Nc2ccc([N+](=O)[O-])cc2S(=O)(=O)N2CCOCC2)cc(OC)c1OC | i | i | i | i | i | i | nt
CNC(=O)c1nc(C)c(C2(C)CC(c3cccc([N+](=O)[O-])c3)=NO2)s1 (stereo unspecified) | i | i | i | 26.0 | i | i | 28.6
O=C(Nc1ccc(S(=O)(=O)C(F)F)cc1)c1cccc(S(=O)(=O)N2CCOCC2)c1 | i | i | i | 35.3 | i | i | 37.6
SMILES | PAD4 inh | LYPLA1 inh | Fam108B inh | LYPLA2 counter | PME-1 inh | GSTO1 inh | LYPLA2 confirm | others
C=CCOc1c(/C=N\NC(N)=O)cccc1OC | i | i | i | i | i | i | nt
CCCCCC1CC(CC(=O)Nc2ccc([N+](=O)[O-])cc2)C(=O)O1 (stereo unspecified) | i | i | i | 35.9 | i | i | 31.5
COc1cc(C(=O)NC(=S)N2CCN(C)CC2)cc(OC)c1OC | i | nt | nt | nt | nt | nt | nt
O=C(N/N=C/c1cccnc1)c1ccc(CN2c3cccc4cccc(c34)S2(=O)=O)cc1 | i | i | i | i | i | i | nt
COc1ccccc1-c1nnc(C2CCN(S(=O)(=O)c3ccc([N+](=O)[O-])cc3)CC2)o1 | i | i | i | 75 | i | i | 72 | LYPLA2 gel ABPP=58
O=C(Cn1cnc2ccccc2c1=O)c1ccc(Br)cc1 | i | i | i | 29 | i | i | 42
CNC(=O)c1c(NC(=O)c2ccc(S(=O)(=O)N3CC(C)OC(C)C3)cc2)sc2c1CCN(C(C)C)C2 (stereo unspecified) | i | i | i | i | i | i | nt
COC(=O)C(COC(=O)c1c(F)cccc1F)NC(=O)c1c(F)cccc1F (stereo unspecified) | i | i | i | i | i | i | nt
O=C(Nc1ccc(S(=O)(=O)N2CCCC2)cc1)c1c(F)cccc1F | i | i | i | 28 | i | i | i
COc1cccc(OCC(O)CN2CCC(CN3C(=O)c4cccc5cccc(c45)C3=O)CC2)c1 (stereo unspecified) | i | i | i | 39 | i | i | 51 | LYPLA2 gel ABPP=i
Cc1ccccc1NC(=O)c1nn(C)c2c1CS(=O)(=O)c1ccccc1-2 | i | i | i | 40 | i | i | 46
O=C(COC(=O)c1cc[n+]([O-])cc1)NC(=O)c1ccc(OC(F)F)cc1 | i | nt | nt | nt | nt | nt | nt
O=[N+]([O-])c1ccc(Sc2cccc3cccnc23)cc1 | i | i | i | 27.6 | i | i | i
COc1cccc(CN(C)C(=O)c2ccc(COc3ccc(Cl)cc3)cc2)c1OC | i | i | i | i | i | i | nt
CCOC(=O)NC1c2ccccc2Oc2ccccc21 | i | i | i | i | i | i | nt
COc1ccc2c(c1)CCc1cc(C(=O)N3CCN(c4ccc(N5CCOCC5)nn4)CC3)sc1-2 | i | i | i | 58.6 | i | i | 59.5 | LYPLA2 gel ABPP=i
Cn1cnnc1SCC(=O)NC1CCCN(Cc2ccccc2F)C1 (stereo unspecified) | i | i | i | i | i | i | nt
Cc1ccc(NCC(=O)c2ccccc2)cc1Cl | i | i | i | i | i | i | nt
